Assay results from PubChem BioAssay.
For some of these results: Potency and affinity values are given separately. Activity calls are given as the source filed them.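 Rule for the calls, unless noted: active = primary screen activator hit with a dose response curve and TRPC4 channel activation at any tested dose; inactive = no activation, no dose response, or not a primary hit.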

Tests used:
[1] = test system: TRPC4 beta (transient receptor potential cation channel C4), mouse; test: activators of mouse TRPC4 channel, confirmation, cell-based, Fluo4 calcium, HEK293 TRPC4beta/mu-opioid, duplicates, 10 µM (AID 2426;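 active = fluorescence ratio normalized to control raised more than 50% in primary screen plus both repeat runs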); settings: Fluo4 calcium fluorescence, at 10 µM; hits give high values
[2] = test system: transient receptor potential cation channel C4 beta (TRPC4), mouse; test: activators of mouse TRPC4 channel, confirmation, cell-based, second round, Fluo4, HEK293 TRPC4beta/mu-opioid, 1 µM (AID 2461;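 active = primary screen active and over 50% activation in each of two duplicate runs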); settings: Fluo4 calcium fluorescence, at 1 µM; hits give high values
[3] = test system: TRPC4 (transient receptor potential cation channel C4 beta), mouse; test: positive allosteric modulators of mouse TRPC4, confirmation, cell-based, second round, Fluo-4, HEK293 TRPC4beta/mu-opioid, 1 µM (AID 2554;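 active = primary screen hit whose fluorescence ratio, in both repeats, exceeds the weak agonist control mean by 3 SD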); settings: DAMGO EC20, Fluo-4 calcium flux, at 1 µM; hits give high values
[4] = test system: TRPC4 beta (transient receptor potential cation channel C4), mouse; test: positive allosteric modulators of mouse TRPC4, confirmation, cell-based, Fluo-4, HEK293 TRPC4beta/mu-opioid (AID 2555;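 active = primary screen hit whose calcium fluorescence ratio, in both repeats, exceeds the weak agonist control mean by 3 SD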); settings: DAMGO EC20, Fluo-4 calcium flux, at 10 µM; hits give high values
[5] = molecular target: Short transient receptor potential channel 4 (Mus musculus) (UniProt Q9QUQ5); test: inhibitors of mouse TRPC4 channel, confirmation, cell-based, Fluo4, HEK293 TRPC4beta/mu-opioid (AID 2636;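 active = calcium signal cut by more than 3 SD below the full-agonist control yet still positive, in both repeats and the earlier primary screen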); settings: DAMGO, Fluo4 calcium flux, at 10 µM; hits give high values
[6] = molecular target: Short transient receptor potential channel 4 (Mus musculus) (UniProt Q9QUQ5); test: inhibitors of mouse TRPC4 channel, confirmation, cell-based, second round, Fluo4, HEK293 TRPC4beta/mu-opioid, 1 µM (AID 2637;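 active = calcium signal ratio cut to more than 3 SD under the fully stimulated control mean yet still positive, in both repeats and the primary screen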;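 for inhibition: percent of integrated ratio relative to wells lacking test compound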); settings: Fluo4 calcium flux, DAMGO, at 1 µM; hits give high values
[7] = molecular target: Short transient receptor potential channel 4 (Mus musculus) (UniProt Q9QUQ5); test: mouse TRPC4 channel activators, dose response, cell-based, HEK293 TRPC4/mu-opioid, Fluo-4 calcium (AID 434937)
[8] = molecular target: Short transient receptor potential channel 4 (Mus musculus) (UniProt Q9QUQ5); test: TRPC4 positive allosteric modulators, dose response, cell-based, HEK293 TRPC4/mu-opioid, Fluo-4 calcium, EC20 DAMGO (AID 434941;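 active = earlier screen potentiator hit that boosts the TRPC4 ion channel at some dose, with a dose response; inactive = no potentiation, no dose response, or not a prior hit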;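 note: calcium entry triggered by an EC20 dose of DAMGO at the co-expressed mu-opioid receptor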)
[9] = molecular target: Short transient receptor potential channel 6 (Mus musculus) (UniProt Q61143); test: inhibition of mouse TRPC6 channel, confirmation, selectivity assay for TRPC4 inhibitor project, cell-based, HEK293, membrane potential dye, duplicate (AID 434948;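 active = active in primary screen and both duplicates, each dropping signal beyond three positive-control SD with fluorescence still positive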); settings: HEK293 TRPC6, membrane potential dye fluorescence, at 10 µM, stimulated with maximal-effect acetylcholine; hits give high values
[10] = molecular target: Short transient receptor potential channel 6 (Mus musculus) (UniProt Q61143); test: activation of mouse TRPC6 channel, confirmation, selectivity assay for TRPC4 activator project, cell-based, HEK293, membrane potential dye, duplicate (AID 434950;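 active = membrane potential signal rise above negative control mean plus 3 SD in both duplicates, also active in the earlier TRPC4 screen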); settings: HEK293 TRPC6, membrane potential fluorescence, at 10 µM; hits give high values
[11] = molecular target: Short transient receptor potential channel 6 (Mus musculus) (UniProt Q61143); test: TRPC6 potentiation by TRPC4 potentiator hits, confirmation, selectivity assay for TRPC4 potentiator project, HEK293 cells, membrane potential dye, duplicate (AID 434952;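 active = compound raising the membrane signal above positive-control mean plus 3 SD in both repeats, and a primary screen hit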); settings: HEK293 TRPC6, membrane potential dye fluorescence, at 10 µM, maximal acetylcholine added after compound; hits give high values
[12] = molecular target: Short transient receptor potential channel 4 (Mus musculus) (UniProt Q9QUQ5); test: calcium flux activators in TRPC4/5HT1a cells, counter-screen for TRPC4 activator project, cell-based, second counter screen, HEK293 TRPC4/5HT1a, Fluo-4 (AID 434977;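 active = calcium signal rise above buffer-control mean plus 5 SD in both duplicates, and also a hit in the primary screen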); settings: Fluo-4 calcium flux, at 10 µM; hits give high values
[13] = calcium flux inhibitors in TRPC4/5HT1a cells, confirmation, counter-screen for TRPC4 inhibitor project, cell-based, second counter screen, HEK293 TRPC4/5HT1a, Fluo-4 (AID 434978;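 active = primary screen active whose calcium signal fell more than 3 SD beyond the full-serotonin control mean in both duplicate plates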;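 for outcome: serotonin given first at submaximal then at maximal dose after compound preincubation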); settings: Fluo-4 calcium flux, at 10 µM, serotonin added to trigger calcium flux; hits give high values
[14] = test system: TRPC4 (mouse), co-expressed with 5HT1a in HEK293; test: calcium flux potentiators in TRPC4/5HT1a cells, confirmation, counter-screen for TRPC4 potentiator project, cell-based, second counter screen, HEK293 TRPC4/5HT1a, Fluo-4 (AID 434979;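 active = signal rise over 3 SD above mean of control wells given weak agonist, in both repeats and first screen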); settings: Fluo-4 calcium flux, at 10 µM, serotonin added at its EC20 dose; hits give high values
[15] = calcium flux activation in mu-opioid HEK293 cells, confirmation, counter-screen for TRPC4 activator project, cell-based, HEK293 mu-opioid receptor line (AID 449723;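 active = hit in primary screen, with calcium signal over 5 SD above buffer well mean in both duplicates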;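 note: counter screen cells carry the mu-opioid receptor alone and lack TRPC4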); settings: Fluo-4 calcium fluorescence, at 10 µM; hits give high values
[16] = calcium flux enhancement in mu-opioid HEK293 cells, confirmation, counter-screen for TRPC4 allosteric potentiator project, cell-based, HEK293 mu-opioid receptor line (AID 449724;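 active = calcium signal rise more than 3 SD above the low-dose agonist control mean, in both duplicate plates and the primary screen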); settings: Fluo-4 calcium flux, at 10 µM, compound added before EC20 DAMGO stimulus; hits give high values

Short transient receptor potential channel 6 (Mus musculus), sequence (Q61143 whole entry, looked up): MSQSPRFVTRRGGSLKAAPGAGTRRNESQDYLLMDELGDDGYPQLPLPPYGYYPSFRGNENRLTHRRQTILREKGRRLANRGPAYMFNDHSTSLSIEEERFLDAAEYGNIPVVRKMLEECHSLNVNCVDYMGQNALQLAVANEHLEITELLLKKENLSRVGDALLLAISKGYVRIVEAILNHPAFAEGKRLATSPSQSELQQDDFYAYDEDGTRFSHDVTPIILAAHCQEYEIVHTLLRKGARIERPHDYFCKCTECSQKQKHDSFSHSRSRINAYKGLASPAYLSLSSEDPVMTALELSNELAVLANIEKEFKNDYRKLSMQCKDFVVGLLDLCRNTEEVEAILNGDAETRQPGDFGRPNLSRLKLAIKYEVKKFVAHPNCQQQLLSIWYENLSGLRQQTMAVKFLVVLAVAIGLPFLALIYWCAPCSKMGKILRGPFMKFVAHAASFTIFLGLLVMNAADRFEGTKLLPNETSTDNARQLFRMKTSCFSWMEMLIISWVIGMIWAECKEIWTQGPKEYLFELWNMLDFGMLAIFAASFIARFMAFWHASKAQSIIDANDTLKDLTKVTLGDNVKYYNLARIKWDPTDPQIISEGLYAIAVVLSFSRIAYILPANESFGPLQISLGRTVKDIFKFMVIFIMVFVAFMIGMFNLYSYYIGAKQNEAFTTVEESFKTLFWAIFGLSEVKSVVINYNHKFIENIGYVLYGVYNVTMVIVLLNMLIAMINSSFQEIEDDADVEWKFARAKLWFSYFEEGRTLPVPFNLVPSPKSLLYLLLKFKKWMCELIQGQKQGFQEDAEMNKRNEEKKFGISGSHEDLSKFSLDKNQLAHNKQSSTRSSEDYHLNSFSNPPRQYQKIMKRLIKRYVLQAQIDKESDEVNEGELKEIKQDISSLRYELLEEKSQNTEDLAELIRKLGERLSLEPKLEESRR
Short transient receptor potential channel 4 (Mus musculus), sequence (Q9QUQ5 whole entry, looked up): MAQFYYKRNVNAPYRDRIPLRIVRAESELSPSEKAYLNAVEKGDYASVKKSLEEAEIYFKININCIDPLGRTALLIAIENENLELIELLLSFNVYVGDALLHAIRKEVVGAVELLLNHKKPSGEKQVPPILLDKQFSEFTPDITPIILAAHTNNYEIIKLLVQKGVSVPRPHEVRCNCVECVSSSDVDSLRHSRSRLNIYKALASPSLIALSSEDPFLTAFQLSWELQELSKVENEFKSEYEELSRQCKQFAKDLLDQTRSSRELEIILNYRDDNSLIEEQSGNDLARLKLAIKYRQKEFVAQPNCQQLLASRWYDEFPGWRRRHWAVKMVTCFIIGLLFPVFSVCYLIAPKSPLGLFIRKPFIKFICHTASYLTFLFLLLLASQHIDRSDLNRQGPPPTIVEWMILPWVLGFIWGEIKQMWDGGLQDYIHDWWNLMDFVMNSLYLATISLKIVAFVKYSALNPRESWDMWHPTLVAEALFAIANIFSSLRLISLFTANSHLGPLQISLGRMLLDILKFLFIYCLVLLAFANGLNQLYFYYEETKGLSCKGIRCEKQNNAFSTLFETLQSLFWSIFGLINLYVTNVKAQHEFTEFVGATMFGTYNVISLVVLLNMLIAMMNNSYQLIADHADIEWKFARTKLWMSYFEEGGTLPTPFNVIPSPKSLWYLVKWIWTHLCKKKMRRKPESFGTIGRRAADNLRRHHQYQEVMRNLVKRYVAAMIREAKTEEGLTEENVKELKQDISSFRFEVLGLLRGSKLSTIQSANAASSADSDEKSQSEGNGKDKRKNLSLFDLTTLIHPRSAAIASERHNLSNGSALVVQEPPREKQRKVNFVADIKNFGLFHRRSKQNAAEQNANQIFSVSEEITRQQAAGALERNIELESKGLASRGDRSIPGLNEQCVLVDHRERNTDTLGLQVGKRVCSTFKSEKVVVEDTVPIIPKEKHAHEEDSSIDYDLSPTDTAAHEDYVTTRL

SMILES | outcome [1] | outcome [2] | outcome [3] | outcome [4] | outcome [5] | outcome [6] | outcome [7] | outcome [8] | outcome [9] | outcome [10] | outcome [11] | outcome [12] | inhibition [13] | outcome [14] | outcome [15] | outcome [16] | inhibition [5] | inhibition [9] | inhibition [6] | outcome [13]
CCCCOc1ccc(Nc2cc(Cl)ccc2C(=O)O)cn1 | inactive | inactive | inactive | inactive | inactive | inactive | inactive | inactive | inactive | inactive | inactive | inactive | 27.6% (active) | inactive | inactive | inactive | – | – | – | –
CCCc1nc(SC2CCCC2)c2c(=O)n(C)c(=O)n(C)c2n1 | inactive | inactive | inactive | inactive | inactive | inactive | inactive | inactive | inactive | inactive | inactive | inactive | 39.1% (active) | inactive | inactive | inactive | – | – | – | –
Cc1cc([N+](=O)[O-])ccc1NCc1ccco1 | inactive | inactive | inactive | inactive | – | inactive | inactive | inactive | inactive | inactive | inactive | inactive | 14.5% (active) | inactive | inactive | inactive | 92% (active) | – | – | –
COc1ccccc1CNCC(c1ccccc1)c1ccccc1 | inactive | inactive | inactive | inactive | – | inactive | inactive | inactive | – | inactive | inactive | inactive | 44.3% (active) | inactive | inactive | inactive | 60% (active) | 55% (active) | – | –
COc1cccc2cc(C(N)=O)/c(=N\NC(=O)c3ccccc3)oc12 | inactive | inactive | inactive | inactive | – | – | inactive | inactive | inactive | inactive | inactive | inactive | 40.1% (active) | inactive | inactive | inactive | 73% (active) | – | 44% (active) | –
Cn1c(-c2ccccc2)cnc1NCc1ccc(F)cc1 | inactive | inactive | inactive | inactive | – | – | inactive | inactive | inactive | inactive | inactive | inactive | 25.1% (active) | inactive | inactive | inactive | 81% (active) | – | 53% (active) | –
N#CCCn1cc(CNCc2ccccc2)c(-c2cccc([N+](=O)[O-])c2)n1 | inactive | inactive | inactive | inactive | – | – | inactive | inactive | inactive | inactive | inactive | inactive | 30.7% (active) | inactive | inactive | inactive | 65% (active) | – | 36% (active) | –
Fc1cccc(Nc2c3c(nc4ccccc24)CCC3)c1 | inactive | inactive | inactive | inactive | – | inactive | inactive | inactive | inactive | inactive | inactive | inactive | 14.9% (active) | inactive | inactive | inactive | 96% (active) | – | – | –
O=C(COc1ccc(Cl)cc1)Nc1ccc(C(=O)O)cc1NC(=O)COc1ccc(Cl)cc1 | inactive | inactive | inactive | inactive | – | inactive | inactive | inactive | inactive | inactive | inactive | inactive | – | inactive | inactive | inactive | 68% (active) | – | – | inactive
CCCC[n+]1c2ccccc2cc2ccccc21 | inactive | inactive | inactive | inactive | – | – | inactive | inactive | inactive | inactive | inactive | inactive | 18.4% (active) | inactive | inactive | inactive | 87% (active) | – | 54% (active) | –
O=C(Cn1c(NCCCO)nc2ccccc21)c1ccc(Br)cc1 | inactive | inactive | inactive | inactive | – | – | inactive | inactive | inactive | inactive | inactive | inactive | 28.7% (active) | inactive | inactive | inactive | 88% (active) | – | 52% (active) | –
Cc1ccc(N(C(=O)c2snc(C(N)=O)c2N)C(C(=O)NCC2CCCO2)c2ccc(C)o2)c(C)c1 (stereo not drawn) | inactive | inactive | inactive | inactive | – | inactive | inactive | inactive | inactive | inactive | inactive | inactive | 34% (active) | inactive | inactive | inactive | 75% (active) | – | – | –
CC1CCc2c(sc3ncnc(SCC(=O)Nc4ccc(C(=O)O)cc4)c23)C1 (stereo not drawn) | inactive | inactive | inactive | inactive | – | – | inactive | inactive | inactive | inactive | inactive | inactive | – | inactive | inactive | inactive | 88% (active) | – | 45% (active) | inactive
CCOc1cc(CNCc2cccs2)ccc1OCC(=O)NC(C)(C)C | inactive | inactive | inactive | inactive | – | – | inactive | inactive | inactive | inactive | inactive | inactive | – | inactive | inactive | inactive | 98% (active) | – | 49% (active) | inactive
CCC1(C(=O)c2ccccc2)C(c2ccc([N+](=O)[O-])cc2)C1(C(=O)OC)C(=O)OC (stereo not drawn) | inactive | inactive | inactive | inactive | – | inactive | inactive | inactive | inactive | inactive | inactive | inactive | – | inactive | inactive | inactive | 71% (active) | – | – | inactive
Cc1nc(Cl)nc(N(C)c2ccccc2)c1[N+](=O)[O-] | inactive | inactive | inactive | inactive | – | – | inactive | inactive | inactive | inactive | inactive | inactive | 43.6% (active) | inactive | inactive | inactive | 97% (active) | – | 49% (active) | –
Cc1ccc(OCc2cc(C(=O)N(C)CCc3nc4ccccc4[nH]3)no2)cc1C | inactive | inactive | inactive | inactive | – | inactive | inactive | inactive | inactive | inactive | inactive | inactive | – | inactive | inactive | inactive | 69% (active) | – | – | inactive
CCN(CC)CCn1c2ccccc2c2cnc(N)c(C#N)c21 | inactive | inactive | inactive | inactive | – | inactive | inactive | inactive | inactive | inactive | inactive | inactive | 32.9% (active) | inactive | inactive | inactive | 82% (active) | – | – | –
Cc1ccc(C)c2nc3sc(C(=O)O)cc3cc12 | inactive | inactive | inactive | inactive | – | inactive | inactive | inactive | inactive | inactive | inactive | inactive | 30.9% (active) | inactive | inactive | inactive | 83% (active) | – | – | –
CN1CCCCc2c1nc1ccccc1c2N (tested in a mixture with another compound) | inactive | inactive | inactive | inactive | – | – | inactive | inactive | – | inactive | inactive | inactive | 12.4% (active) | inactive | inactive | inactive | 95% (active) | 27% (active) | 83% (active) | –
COc1ccc(Nc2cc(C)nc3ccccc23)cc1 | inactive | inactive | inactive | inactive | – | inactive | inactive | inactive | – | inactive | inactive | inactive | 28.9% (active) | inactive | inactive | inactive | 86% (active) | 39% (active) | – | –
CC1(C)CC2CC(C)(CN2CC(O)COc2ccccc2)C1 (stereo not drawn) | inactive | inactive | inactive | inactive | – | inactive | inactive | inactive | inactive | inactive | inactive | inactive | – | inactive | inactive | inactive | 86% (active) | – | – | inactive
Oc1ccc(Nc2nc(N3CCCC3)c3ccccc3n2)cc1 | inactive | inactive | inactive | inactive | – | inactive | inactive | inactive | – | inactive | inactive | inactive | 36.8% (active) | inactive | inactive | inactive | 95% (active) | 39.5% (active) | – | –
Cc1ccc(C)c2[nH]c(=O)c(CN(Cc3nnnn3C3CCCCC3)CC3CCCO3)cc12 (stereo not drawn) | inactive | inactive | inactive | inactive | – | inactive | inactive | inactive | inactive | inactive | inactive | inactive | 33% (active) | inactive | inactive | inactive | 78% (active) | – | – | –
CC(COc1ccccc1)N1CCC(CO)(Cc2ccccc2)CC1 (stereo not drawn) | inactive | inactive | inactive | inactive | – | inactive | inactive | inactive | inactive | inactive | inactive | inactive | 22.9% (active) | inactive | inactive | inactive | 96% (active) | – | – | –
O=C(O)c1ccc(NC(=S)NC(=O)c2ccc(-c3ccccc3)cc2)cc1 | inactive | inactive | inactive | inactive | – | inactive | inactive | inactive | inactive | inactive | inactive | inactive | 43.1% (active) | inactive | inactive | inactive | 64% (active) | – | – | –
Cc1cccc2cc(CN(Cc3nnnn3Cc3ccccc3)C3CCCC3)c(=O)[nH]c12 | inactive | inactive | inactive | inactive | – | – | inactive | inactive | inactive | inactive | inactive | inactive | – | inactive | inactive | inactive | 91% (active) | – | 63% (active) | inactive
Cn1c(NCc2ccccc2O)nc2ccccc21 | inactive | inactive | inactive | inactive | – | inactive | inactive | inactive | inactive | inactive | inactive | inactive | – | inactive | inactive | inactive | 62% (active) | – | – | inactive
